Assay in all cases: DAPPL (digital affinity profiling via proximity ligation, sequencing); 10 mM Tris-HCl pH 7.5, 50 mM NaCl, 1 mM DTT, 4% glycerol, room temperature, 30 min; GST-TFs on glutathione beads, 16-mer random dsDNA library, 0.1% formaldehyde crosslink after washing; high values mean tight binding
For one assay, the target named is T1, FEV (Homo sapiens, UniProt Q99581 1-238).
T1 sequence: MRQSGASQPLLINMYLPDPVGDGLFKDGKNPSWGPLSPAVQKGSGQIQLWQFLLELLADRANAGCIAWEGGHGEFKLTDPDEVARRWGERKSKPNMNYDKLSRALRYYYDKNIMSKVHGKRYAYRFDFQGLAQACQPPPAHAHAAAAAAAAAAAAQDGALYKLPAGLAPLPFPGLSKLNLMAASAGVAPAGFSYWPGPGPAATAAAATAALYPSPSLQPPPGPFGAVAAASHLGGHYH
The following applies: protein: recombinant; tags: N-terminal GST; dsDNA, one strand shown. In a few lines:
(§1)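 Human transcription factors were made in yeast as GST fusions, captured on glutathione beads and barcoded with DNA. With a tag-only sample included, the pool was incubated with 200 nmole of a random double-stranded 16-mer DNA library in Tris/NaCl/DTT/glycerol buffer at room temperature for 30 min, then crosslinked with 0.1% formaldehyde after washing, ligated by proximity, amplified and sequenced. For binding signal, each hexamer's read frequency for a factor is divided by its frequency for the tag-only sample.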

Another assay has as its target ETV5 (Homo sapiens, UniProt P41161 1-510). To be noted: protein: recombinant; tags: N-terminal GST; dsDNA, one strand shown. Put shortly: as §1
The next assay addresses HSF1 (Homo sapiens, UniProt Q00613 1-529). The following applies: protein: recombinant; tags: N-terminal GST; chain copies: 3; dsDNA, one strand shown. In a few lines: as §1
A further assay has as its target T2, SPIC (Homo sapiens, UniProt Q8N5J4 1-248).
T2 sequence: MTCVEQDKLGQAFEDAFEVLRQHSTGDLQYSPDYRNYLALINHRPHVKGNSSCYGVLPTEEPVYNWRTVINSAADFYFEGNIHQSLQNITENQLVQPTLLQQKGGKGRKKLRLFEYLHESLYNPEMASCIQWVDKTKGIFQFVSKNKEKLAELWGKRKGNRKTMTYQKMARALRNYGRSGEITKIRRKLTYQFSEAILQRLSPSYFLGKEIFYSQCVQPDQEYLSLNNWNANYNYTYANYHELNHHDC
To be noted: protein: recombinant; tags: N-terminal GST; dsDNA, one strand shown. In a few lines: as §1

The target in a further assay is ELF4 (Homo sapiens, UniProt Q99607 1-663). The following applies: protein: recombinant; tags: N-terminal GST; dsDNA, one strand shown. In a few lines: as §1
ELF4, sequence (Q99607 whole entry): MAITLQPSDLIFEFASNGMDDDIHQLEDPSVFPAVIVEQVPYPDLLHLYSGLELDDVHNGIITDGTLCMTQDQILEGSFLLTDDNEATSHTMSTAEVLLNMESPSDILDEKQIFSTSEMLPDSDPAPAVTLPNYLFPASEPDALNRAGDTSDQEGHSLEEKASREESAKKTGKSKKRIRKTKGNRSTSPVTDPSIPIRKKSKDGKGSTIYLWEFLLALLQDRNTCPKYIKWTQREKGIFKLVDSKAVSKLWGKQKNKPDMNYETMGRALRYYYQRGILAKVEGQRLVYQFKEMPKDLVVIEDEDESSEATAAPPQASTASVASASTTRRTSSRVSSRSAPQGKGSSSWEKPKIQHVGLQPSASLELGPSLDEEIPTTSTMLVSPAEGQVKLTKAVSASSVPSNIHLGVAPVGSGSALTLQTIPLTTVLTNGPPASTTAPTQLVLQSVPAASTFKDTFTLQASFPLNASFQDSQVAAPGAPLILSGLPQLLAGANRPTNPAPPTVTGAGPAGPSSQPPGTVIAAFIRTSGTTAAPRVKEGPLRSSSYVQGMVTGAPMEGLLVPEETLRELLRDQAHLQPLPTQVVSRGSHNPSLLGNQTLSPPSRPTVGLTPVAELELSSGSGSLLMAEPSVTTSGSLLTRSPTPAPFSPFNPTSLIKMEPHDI
The target in a further assay is T3, ELK4 (Homo sapiens, UniProt P28324-2 1-405).
T3 sequence: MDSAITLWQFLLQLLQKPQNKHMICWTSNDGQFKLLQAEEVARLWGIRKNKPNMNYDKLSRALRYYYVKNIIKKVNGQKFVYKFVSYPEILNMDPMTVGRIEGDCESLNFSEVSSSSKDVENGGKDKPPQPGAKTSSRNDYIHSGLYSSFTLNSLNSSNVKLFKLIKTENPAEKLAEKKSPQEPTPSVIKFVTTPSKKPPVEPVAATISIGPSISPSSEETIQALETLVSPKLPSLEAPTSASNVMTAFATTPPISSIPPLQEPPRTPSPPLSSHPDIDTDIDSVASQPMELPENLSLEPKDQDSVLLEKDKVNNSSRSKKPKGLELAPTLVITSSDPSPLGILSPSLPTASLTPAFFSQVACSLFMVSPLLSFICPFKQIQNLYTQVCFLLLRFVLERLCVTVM
To be noted: protein: recombinant; tags: N-terminal GST; dsDNA, one strand shown. In a few lines: as §1

A further assay deals with T4, ETV2 (Homo sapiens, UniProt O00321 1-342).
T4 sequence: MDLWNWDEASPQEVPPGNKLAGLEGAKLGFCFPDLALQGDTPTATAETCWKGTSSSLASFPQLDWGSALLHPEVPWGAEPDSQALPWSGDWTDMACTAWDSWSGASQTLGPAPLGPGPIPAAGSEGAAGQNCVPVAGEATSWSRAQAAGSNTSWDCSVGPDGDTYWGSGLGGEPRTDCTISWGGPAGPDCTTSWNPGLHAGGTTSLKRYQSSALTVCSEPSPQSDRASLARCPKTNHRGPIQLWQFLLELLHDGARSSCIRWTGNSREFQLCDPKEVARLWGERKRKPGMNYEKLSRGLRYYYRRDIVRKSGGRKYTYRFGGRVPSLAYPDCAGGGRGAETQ
The following applies: protein: recombinant; tags: N-terminal GST; dsDNA, one strand shown. In a few lines:
as §1

In a further assay the target is T5, ELF3 (Homo sapiens, UniProt P78545 1-371).
T5 sequence: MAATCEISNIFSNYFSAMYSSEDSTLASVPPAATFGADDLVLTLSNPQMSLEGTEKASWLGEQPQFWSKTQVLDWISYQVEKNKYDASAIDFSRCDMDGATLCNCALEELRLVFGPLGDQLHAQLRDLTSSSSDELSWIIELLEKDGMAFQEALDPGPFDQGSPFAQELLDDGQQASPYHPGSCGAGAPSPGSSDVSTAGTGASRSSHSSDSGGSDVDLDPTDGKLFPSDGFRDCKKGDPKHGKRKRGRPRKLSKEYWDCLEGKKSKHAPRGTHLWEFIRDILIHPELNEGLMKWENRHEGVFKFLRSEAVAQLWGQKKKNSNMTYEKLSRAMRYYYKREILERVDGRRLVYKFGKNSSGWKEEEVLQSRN
To be noted: protein: recombinant; tags: N-terminal GST; dsDNA, one strand shown. Put shortly:
as §1

For a further assay, the target named is CRX (Homo sapiens, UniProt O43186 1-299). To be noted: protein: recombinant; tags: N-terminal GST; dsDNA, one strand shown. Put shortly: as §1
CRX, sequence (O43186 whole entry): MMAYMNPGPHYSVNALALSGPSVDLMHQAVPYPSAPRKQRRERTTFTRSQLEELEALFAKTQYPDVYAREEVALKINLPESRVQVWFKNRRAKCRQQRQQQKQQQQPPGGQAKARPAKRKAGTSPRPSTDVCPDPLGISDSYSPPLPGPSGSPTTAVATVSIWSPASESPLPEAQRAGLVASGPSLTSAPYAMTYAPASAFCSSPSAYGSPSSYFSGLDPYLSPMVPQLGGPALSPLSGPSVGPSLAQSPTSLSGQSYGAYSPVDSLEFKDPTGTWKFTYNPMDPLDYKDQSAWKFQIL
The target in the next assay is ETV1 (Homo sapiens, UniProt P50549 1-477). The following applies: protein: recombinant; tags: N-terminal GST; dsDNA, one strand shown. In a few lines: as §1
ETV1, sequence (P50549 whole entry): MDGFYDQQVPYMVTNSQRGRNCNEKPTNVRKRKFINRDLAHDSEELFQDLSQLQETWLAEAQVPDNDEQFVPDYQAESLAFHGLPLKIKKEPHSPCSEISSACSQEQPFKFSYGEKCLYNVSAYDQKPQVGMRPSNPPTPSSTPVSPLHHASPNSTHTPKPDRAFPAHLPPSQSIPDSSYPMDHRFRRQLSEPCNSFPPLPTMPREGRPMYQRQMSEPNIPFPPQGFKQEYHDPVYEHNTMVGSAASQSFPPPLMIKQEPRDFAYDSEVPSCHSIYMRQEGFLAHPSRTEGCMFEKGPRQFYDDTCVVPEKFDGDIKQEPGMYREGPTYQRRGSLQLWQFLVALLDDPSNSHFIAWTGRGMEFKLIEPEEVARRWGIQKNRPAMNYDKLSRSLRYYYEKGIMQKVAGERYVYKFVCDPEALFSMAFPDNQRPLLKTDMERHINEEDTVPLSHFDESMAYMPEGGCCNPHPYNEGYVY
For a further assay, the target named is T6, ERF (Homo sapiens, UniProt P50548 1-548).
T6 sequence: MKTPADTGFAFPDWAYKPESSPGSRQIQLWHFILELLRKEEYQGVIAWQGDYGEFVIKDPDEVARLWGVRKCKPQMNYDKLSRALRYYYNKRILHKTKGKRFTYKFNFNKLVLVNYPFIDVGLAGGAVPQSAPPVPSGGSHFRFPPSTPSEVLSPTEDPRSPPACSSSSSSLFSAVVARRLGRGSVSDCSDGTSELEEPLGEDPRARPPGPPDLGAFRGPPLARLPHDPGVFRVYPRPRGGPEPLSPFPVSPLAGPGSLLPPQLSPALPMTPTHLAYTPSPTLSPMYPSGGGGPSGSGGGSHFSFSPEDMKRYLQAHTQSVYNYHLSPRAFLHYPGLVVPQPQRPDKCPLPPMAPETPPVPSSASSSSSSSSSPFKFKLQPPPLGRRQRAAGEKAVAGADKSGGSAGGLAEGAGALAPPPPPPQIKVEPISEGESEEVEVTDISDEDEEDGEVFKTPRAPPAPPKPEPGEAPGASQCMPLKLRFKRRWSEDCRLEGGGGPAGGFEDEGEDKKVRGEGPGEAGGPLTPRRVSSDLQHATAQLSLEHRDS
The following applies: protein: recombinant; tags: N-terminal GST; dsDNA, one strand shown. In a few lines: as §1

For the next assay, the target named is T7, ETV3L (Homo sapiens, UniProt Q6ZN32 1-361).
T7 sequence: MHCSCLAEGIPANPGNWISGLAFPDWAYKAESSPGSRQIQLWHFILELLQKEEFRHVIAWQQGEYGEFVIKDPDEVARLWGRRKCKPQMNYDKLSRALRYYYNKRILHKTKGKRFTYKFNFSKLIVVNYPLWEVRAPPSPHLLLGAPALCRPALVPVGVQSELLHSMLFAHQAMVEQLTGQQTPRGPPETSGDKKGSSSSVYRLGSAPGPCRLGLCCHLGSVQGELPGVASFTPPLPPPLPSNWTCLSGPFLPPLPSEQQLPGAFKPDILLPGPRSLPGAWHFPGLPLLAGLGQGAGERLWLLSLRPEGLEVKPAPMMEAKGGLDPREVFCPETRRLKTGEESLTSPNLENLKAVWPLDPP
To be noted: protein: recombinant; tags: N-terminal GST; dsDNA, one strand shown. In a few lines:
as §1

In a further assay the target is T8, ETS2 (Homo sapiens, UniProt P15036 1-469).
T8 sequence: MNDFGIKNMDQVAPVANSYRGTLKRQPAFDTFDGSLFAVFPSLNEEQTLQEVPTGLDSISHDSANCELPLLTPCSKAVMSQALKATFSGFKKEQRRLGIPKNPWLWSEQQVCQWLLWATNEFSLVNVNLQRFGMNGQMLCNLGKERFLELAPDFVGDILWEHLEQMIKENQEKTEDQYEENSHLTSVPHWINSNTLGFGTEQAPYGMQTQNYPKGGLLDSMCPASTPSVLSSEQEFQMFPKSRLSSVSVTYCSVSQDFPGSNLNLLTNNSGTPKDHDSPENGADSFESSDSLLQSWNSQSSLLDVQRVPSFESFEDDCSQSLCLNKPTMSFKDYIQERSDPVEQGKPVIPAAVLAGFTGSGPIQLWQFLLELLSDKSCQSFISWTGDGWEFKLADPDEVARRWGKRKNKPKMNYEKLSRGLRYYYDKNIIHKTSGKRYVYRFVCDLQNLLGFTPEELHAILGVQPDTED
The following applies: protein: recombinant; tags: N-terminal GST; dsDNA, one strand shown. In a few lines:
as §1

A further assay concerns the target T9, SPDEF (Homo sapiens, UniProt O95238 1-335).
T9 sequence: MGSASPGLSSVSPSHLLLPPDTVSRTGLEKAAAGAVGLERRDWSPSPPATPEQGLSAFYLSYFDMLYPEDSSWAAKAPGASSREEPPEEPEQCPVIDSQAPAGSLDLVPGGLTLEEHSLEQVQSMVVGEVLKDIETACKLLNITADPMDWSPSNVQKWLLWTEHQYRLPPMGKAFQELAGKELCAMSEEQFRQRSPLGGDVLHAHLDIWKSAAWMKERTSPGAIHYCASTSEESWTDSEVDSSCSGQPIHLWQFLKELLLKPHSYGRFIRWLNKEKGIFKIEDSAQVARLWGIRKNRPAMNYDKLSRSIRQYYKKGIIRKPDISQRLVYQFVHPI
To be noted: protein: recombinant; tags: N-terminal GST; dsDNA, one strand shown. In a few lines:
as §1

The target of the next assay is T10, ETV7 (Homo sapiens, UniProt Q9Y603 1-341).
T10 sequence: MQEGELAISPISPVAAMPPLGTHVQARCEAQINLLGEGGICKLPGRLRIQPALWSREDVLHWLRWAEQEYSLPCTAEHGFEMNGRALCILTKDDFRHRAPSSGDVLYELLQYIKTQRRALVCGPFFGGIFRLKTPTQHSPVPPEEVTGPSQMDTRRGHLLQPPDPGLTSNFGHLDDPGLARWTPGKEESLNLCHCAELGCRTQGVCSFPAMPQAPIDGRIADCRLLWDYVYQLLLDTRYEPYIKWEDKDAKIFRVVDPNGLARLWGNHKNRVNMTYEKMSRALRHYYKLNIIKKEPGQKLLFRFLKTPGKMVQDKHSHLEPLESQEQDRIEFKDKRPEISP
To be noted: protein: recombinant; tags: N-terminal GST; dsDNA, one strand shown. In a few lines:
as §1

A further assay concerns the target T11, ELF5 (Homo sapiens, UniProt Q9UKW6-2 1-255).
T11 sequence: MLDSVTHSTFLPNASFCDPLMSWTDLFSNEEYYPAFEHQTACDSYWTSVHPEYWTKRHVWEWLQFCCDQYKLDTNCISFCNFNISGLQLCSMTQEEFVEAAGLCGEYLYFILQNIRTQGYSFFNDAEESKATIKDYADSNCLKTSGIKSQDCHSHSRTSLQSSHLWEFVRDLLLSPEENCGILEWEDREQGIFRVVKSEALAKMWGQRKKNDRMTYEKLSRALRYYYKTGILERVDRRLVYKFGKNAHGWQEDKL
The following applies: protein: recombinant; tags: N-terminal GST; dsDNA, one strand shown. In a few lines:
as §1

For the next assay, the target named is T12, ETV3 (Homo sapiens, UniProt P41162-2 1-143).
T12 sequence: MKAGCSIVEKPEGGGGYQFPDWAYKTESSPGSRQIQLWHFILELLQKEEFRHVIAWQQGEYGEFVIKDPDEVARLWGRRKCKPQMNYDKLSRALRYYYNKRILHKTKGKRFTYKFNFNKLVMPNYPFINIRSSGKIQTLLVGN
To be noted: protein: recombinant; tags: N-terminal GST; dsDNA, one strand shown. Put shortly: as §1

The target in the next assay is ETV6 (Homo sapiens, UniProt P41212 1-452). To be noted: protein: recombinant; tags: N-terminal GST; dsDNA, one strand shown. Put shortly: as §1
ETV6, sequence (P41212 whole entry): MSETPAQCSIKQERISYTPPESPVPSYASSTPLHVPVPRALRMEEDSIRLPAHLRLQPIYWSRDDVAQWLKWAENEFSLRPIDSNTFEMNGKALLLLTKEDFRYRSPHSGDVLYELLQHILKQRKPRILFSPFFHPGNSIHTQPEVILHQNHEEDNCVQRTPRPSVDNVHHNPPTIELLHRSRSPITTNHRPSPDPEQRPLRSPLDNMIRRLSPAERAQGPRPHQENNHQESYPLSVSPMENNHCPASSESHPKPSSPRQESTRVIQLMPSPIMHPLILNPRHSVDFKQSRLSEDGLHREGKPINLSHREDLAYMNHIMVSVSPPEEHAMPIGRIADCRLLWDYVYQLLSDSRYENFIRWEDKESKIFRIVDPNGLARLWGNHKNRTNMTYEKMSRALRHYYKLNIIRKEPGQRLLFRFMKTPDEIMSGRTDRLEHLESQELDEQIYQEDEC

HSF1, sequence (Q00613 whole entry): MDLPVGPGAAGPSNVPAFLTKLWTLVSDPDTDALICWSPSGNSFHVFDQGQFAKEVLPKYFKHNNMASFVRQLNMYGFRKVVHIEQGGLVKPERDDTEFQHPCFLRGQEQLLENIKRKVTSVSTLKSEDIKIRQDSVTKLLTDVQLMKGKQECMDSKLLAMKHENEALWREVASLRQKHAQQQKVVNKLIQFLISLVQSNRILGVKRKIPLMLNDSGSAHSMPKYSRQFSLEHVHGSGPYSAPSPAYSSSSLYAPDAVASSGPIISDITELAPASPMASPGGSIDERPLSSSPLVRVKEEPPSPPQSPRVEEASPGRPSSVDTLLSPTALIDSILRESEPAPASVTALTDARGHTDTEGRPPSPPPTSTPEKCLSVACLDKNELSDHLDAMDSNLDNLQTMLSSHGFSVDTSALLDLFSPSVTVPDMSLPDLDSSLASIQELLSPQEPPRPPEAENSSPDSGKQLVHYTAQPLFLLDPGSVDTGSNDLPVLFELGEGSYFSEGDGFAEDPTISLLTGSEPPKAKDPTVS
ETV5, sequence (P41161 whole entry): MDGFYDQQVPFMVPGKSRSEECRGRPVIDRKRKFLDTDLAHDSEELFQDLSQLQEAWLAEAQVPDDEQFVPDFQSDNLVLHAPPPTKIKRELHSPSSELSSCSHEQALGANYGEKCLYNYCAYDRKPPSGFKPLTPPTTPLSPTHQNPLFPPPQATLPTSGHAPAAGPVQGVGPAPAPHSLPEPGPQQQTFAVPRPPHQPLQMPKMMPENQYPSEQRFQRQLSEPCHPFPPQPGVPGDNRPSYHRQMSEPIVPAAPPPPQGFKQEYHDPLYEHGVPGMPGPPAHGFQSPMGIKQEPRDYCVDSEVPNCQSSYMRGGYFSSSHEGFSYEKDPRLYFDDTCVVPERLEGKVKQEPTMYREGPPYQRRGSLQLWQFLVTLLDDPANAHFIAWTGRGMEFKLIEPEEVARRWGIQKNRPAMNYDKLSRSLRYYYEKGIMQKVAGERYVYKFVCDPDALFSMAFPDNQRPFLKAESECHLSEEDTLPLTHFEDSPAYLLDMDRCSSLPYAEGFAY

For the sequence AACATC, the binding signal with FEV was 1.63 fold enrichment (6-mer frequency, TF over GST control); in the assay with ETV5, 1.51 fold enrichment (6-mer frequency, TF over GST control); with HSF1 it was 1.3 fold enrichment (6-mer frequency, TF over GST control); with SPIC, 1.44 fold enrichment (6-mer frequency, TF over GST control); with ELF4 it was 1.41 fold enrichment (6-mer frequency, TF over GST control); with ELK4 it was 1.41 fold enrichment (6-mer frequency, TF over GST control). The binding signal is 1.45 fold enrichment (6-mer frequency, TF over GST control) in the assay with ETV2; 1.5 fold enrichment (6-mer frequency, TF over GST control) with ELF3; 1.12 fold enrichment (6-mer frequency, TF over GST control) with CRX; 1.43 fold enrichment (6-mer frequency, TF over GST control) with ETV1; 1.43 fold enrichment (6-mer frequency, TF over GST control) in the assay with ERF; 1.41 fold enrichment (6-mer frequency, TF over GST control) with ETV3L. The binding signal in the assay with ETS2 is 1.45 fold enrichment (6-mer frequency, TF over GST control); with SPDEF it was 1.68 fold enrichment (6-mer frequency, TF over GST control); with ETV7, 1.35 fold enrichment (6-mer frequency, TF over GST control); with ELF5 it was 1.64 fold enrichment (6-mer frequency, TF over GST control); in the assay with ETV3, 1.5 fold enrichment (6-mer frequency, TF over GST control); with ETV6, 1.4 fold enrichment (6-mer frequency, TF over GST control).

Source of the values: article PMC7862700, “An all-to-all approach to the identification of sequence-specific readers for epigenetic DNA modifications on cytosine”.
